From PubChem BioAssay
FLuc counter: counter-screen for miR-21 project: firefly luciferase inhibitors or activators; Potency, µM (series often up to 57.5 µM), inactives show top-dose activity change, negative = inhibition, actives largely listed as inhibitors; purified FLuc, Km substrates, luminescence inhibition; AID 588342; actives 6.9% (n = 360,000);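 also: plate controls were vehicle for no effect and reference inhibitor for full effect; nearly all actives have a fitted effect of over 55% in size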
Target sequence (P08659 whole entry, looked up): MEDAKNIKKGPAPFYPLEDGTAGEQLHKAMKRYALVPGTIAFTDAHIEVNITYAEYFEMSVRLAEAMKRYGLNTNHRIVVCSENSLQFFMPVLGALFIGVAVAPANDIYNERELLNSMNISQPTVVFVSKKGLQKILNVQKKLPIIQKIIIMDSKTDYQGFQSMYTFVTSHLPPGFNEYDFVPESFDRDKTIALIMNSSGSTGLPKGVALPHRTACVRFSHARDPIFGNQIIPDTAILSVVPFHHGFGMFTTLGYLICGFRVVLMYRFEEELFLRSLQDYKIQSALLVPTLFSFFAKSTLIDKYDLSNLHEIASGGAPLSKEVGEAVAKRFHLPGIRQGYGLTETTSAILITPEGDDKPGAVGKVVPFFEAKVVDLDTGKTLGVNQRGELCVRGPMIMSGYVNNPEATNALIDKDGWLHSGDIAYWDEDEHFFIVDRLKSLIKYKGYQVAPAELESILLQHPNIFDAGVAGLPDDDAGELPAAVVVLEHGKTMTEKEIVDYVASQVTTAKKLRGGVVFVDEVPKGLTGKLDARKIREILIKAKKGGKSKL
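Biochemical qHTS of compounds, final roughly 60 µM downward over six points, against 10 nM purified firefly luciferase using Km concentrations of substrates (10 uM D-luciferin, 10 uM ATP) in Tris acetate pH 7.5 buffer; luminescence output.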
NPC1 prom act: activates the NPC1 promoter. AID 485313. Huh7 NPC1 promoter luciferase reporter, 24 h. actives 2.4% (n = 320,000). Potency, µM (series often up to 9.22 µM), without a hit: top-dose activation, actives largely listed as activators; also: % of control where 0% means no effect; nearly all actives have a fitted effect of over 60% in size
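In 1536-well qHTS, Huh7 cells harboring an NPC1 promoter–luciferase construct received compound for 24 h; activation was quantified by luminescence following luciferase reagent addition.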
ELG1 genotoxic: genotoxicity induction in ELG1-luciferase HEK293T cells | HEK293T ELG1-luciferase reporter, luminescence, 16 h | Potency, µM (highest dose often 46 µM), for inactives: at the highest dose activity change, positive = activation, hits mostly activators | actives 1.3% (n = 330,000) | AID 504466; also: % of control where 0% means no effect; nearly all actives have a fitted effect of over 60% in size
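Genotoxic stress is detected as increased luminescence from luciferase-tagged ELG1 in HEK293T cells, measured with ONE-Glo after a 16 hr treatment at 37 °C.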
Luc counter: Kinase-Glo luciferase inhibition (counter-screen) | actives 0.28% (n = 200,000) | Potency, µM (series often up to 38.3 µM), without a hit: at the highest dose activity change, negative = inhibition, actives largely listed as inhibitors | Kinase-Glo luciferase, ATP luminescence, 8 min; also: % is scaled to controls: 0 for no effect and ±100 for the full control effect; nearly all actives have a fitted effect of over 60% in size
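Light output from Kinase-Glo luciferase with luciferin and 10 uM ATP in 50 mM imidazole pH 7.2, KCl, MgCl2, Tween 20, BSA; compound pin-delivered, 8-min ambient incubation, then luminescence read.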
Rab9 promoter act: activators of Rab9 promoter; actives 2.8% (n = 320,000); Huh7 Rab9 promoter-luciferase reporter, luminescence, 24 h; Potency, µM (series often up to 9.22 µM), for inactives: at the top dose activation, negative = inhibition, hits mostly activators; also: % of control where 0% means no effect; nearly all actives have a fitted effect of over 60% in size
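Cells were plated at 1500 per well in reduced-serum medium with 10% FBS and left 2 h. Compound in DMSO was then added for 24 h at 37 °C. Reporter signal was read by luminescence after 10 min with luciferase detection reagent.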
SMN2 splice up: increases expression of the SMN2 splice variant; HEK293 SMN2-luciferase splicing reporter, luminescence, 30-36 h; Potency, µM (doses to about 46.1 µM), inactives show at the highest dose activity change, positive = activation, actives largely listed as activators; actives 2.8% (n = 210,000); also: % of control where 0% means no effect; nearly all actives have a fitted effect of over 55% in size
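HEK293 cells carry an SMN2 minigene-luciferase reporter in which exon 7 inclusion puts luciferase in frame. Cells were seeded at 2000 cells/well, attached for 10-12 hours, then exposed to compounds for 30-36 hours at 37C before ONE-Glo luminescence.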
An asterisk follows results filed as active; ? = inconclusive; . = no result shown; [ ] = dose if it differs, or a comment. An excerpt weighted towards active compounds, which were near 7.3% of everything screened. Calls follow the shape of the dose curve; as a rule, active = well fitted curve in the direction sought with a large enough effect; inconclusive = small, poorly fitted or top-dose-only effect, or another doubt; inactive = no such curve, though single readings can be large; an effect the other way counts as inactive or inconclusive. Potency is read from the fitted curve at half-maximal effect.

SMILES | FLuc counter | NPC1 prom act | ELG1 genotoxic | Luc counter | Rab9 promoter act | SMN2 splice up
COc1ccccc1-n1cnc2cc(NC(=O)c3ccco3)ccc21 | ? | -13% | ? | 16% | -6% | 10µM*
C=CCn1c(SCC(=O)Nc2cc(C)on2)nc2sc(C)c(C)c2c1=O | 1% | -4% | 2% | -2% | 2% | -11%
Nc1cc(=O)[nH]c(SCC(=O)N2N=C(c3ccc4ccccc4c3)CC2c2ccccc2)n1 (stereo unspecified) | 3% | 2% | -10% | . | 0% | .
COc1cc2ccccc2cc1C(=O)Nc1sc2c(c1C(N)=O)CCN(C(C)C)C2 | 9.5µM* | -7% | -1% | . | -6% | .
COc1cc(/C=N/N=C2/C(=O)Nc3ccccc32)ccc1O | 6.7µM* | 21% | ? | -14% | -1% | -10%[1.84 µM]
COc1ccc(CC(=O)Nc2ccc(S(=O)(=O)Nc3nccs3)cc2)cc1 | 1% | -2% | 13% | . | 1% | .
C/C(=N\NC(=O)c1ccc(F)cc1)c1cccc(NC(=O)c2ccco2)c1 | 4.8µM* | 20% | 2% | 0% | 30% | 3%
Nc1nc(SCC(=O)N2CCCCCC2)[nH]c(=O)c1NC(=O)c1ccco1 | -2% | -4% | 0% | . | -1% | .
C/C=C(\C)c1nnc(NC(=O)c2ccco2)s1 | 15µM* | ? | 16µM* | -7% | ? | 13µM*
CCOC(=O)c1ccccc1NC(=O)C1CCCO1 (stereo unspecified) | 3% | 0% | -1% | . | 1% | .
O=C(CCCc1ccccc1)N1CCc2ccccc21 | 2.1µM* | 1.1µM* | 2.1µM* | -1% | 0.45µM* | 11µM*
CC1CCN(C(=O)CCCC(=O)N2CCC(C)CC2)CC1 | 9.5µM* | ? | 0% | . | 18% | .
COc1cccc(NC(=O)C2CCN(c3ncccn3)CC2)c1 | ? | -3% | 21% | -4% | 2% | 25%
CSc1n[nH]c(/N=C/c2oc(O)c3ccccc23)n1 | 0% | -2% | -1% | -3% | 5% | 14%
CC(=C/c1ccccc1)/C=N/NC(=O)c1cccs1 | 0.95µM* | 1.4µM* | 1.8µM* | . | 1µM* | .
CN1/C(=C\C(=O)c2cccs2)Sc2ccccc21 | 1.5µM* | ? | ? | . | 3.5µM* | .
Cn1c(N)c(C(=O)COC(=O)c2cc(-c3ccccc3)nc3ccccc23)c(=O)n(C)c1=O | . | . | . | -1% | . | -4%
Clc1ccc(-c2nc3ccccc3[nH]2)cn1 | 19µM* | ? | 10% | . | ? | .
N/C(=N\OC(=O)c1ccc(Br)o1)c1cccnc1 | ? | 27% | 22% | -8% | ? | .
Cc1ccc(NC(=O)Cc2ccsc2)cc1Cl | ? | -1% | 8% | . | 12% | .
Cc1nc2ccc(NC(=O)Cc3cccc(F)c3)cc2s1 | 19µM* | 21% | 12% | 2% | 30% | 27%
O=C(Cc1nc2ccccc2s1)c1ccc(O)cc1O | ? | 3.2µM* | ? | 0% | 3.2µM* | ?
O=C1/C(=C/c2cccs2)Cc2ccccc21 | 3.8µM* | 21% | ? | . | 19% | .
COCc1nn2cc(-c3ccc(C)cc3)nc2s1 | 1.3µM* | . | . | . | . | 2.5µM*
O=C(CSc1nnc(NC(=O)c2ccccc2F)s1)NC1CCCC1 | 11µM* | ? | 8% | . | 3.2µM* | .
COC(=O)c1ccc(CSc2ncnc3c2nnn3-c2ccc(OC)cc2)o1 | 21µM* | 12% | 2% | 0% | -4% | -1%
COc1cccc(-n2nc(-c3ccnn3-c3ccc(C)cc3)c(=O)n(C)c2=O)c1 | -3% | 0% | 2% | 1% | 2% | -11%
